This is an account of results in the supplement of paper PMC6992640.

Each structure is given as a SMILES string.

For the experiment, the system named is WHIM2 (cells of a triple-negative basal-like breast cancer xenograft). Kind of experiment: cell viability of combination (% of vehicle); higher = less cytotoxic. The following applies: 1 µM; 72 h; partner dose: 10 nM. Here is the method: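 PDX cells were treated for 72 h with each drug at 1 µM plus afatinib (10 nM; 1 µM for WHIM30). Luciferase viability is expressed as percent of vehicle.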
For the compound `CNCCC(Oc1cccc2ccccc12)c1cccs1.Cl` (stereo unspecified) [Duloxetine HCl] + CN(C)C/C=C/C(=O)Nc1cc2c(Nc3ccc(F)c(Cl)c3)ncnc2cc1O[C@H]1CCOC1 [Afatinib], the “cell viability of combination” value worked out at 41.1.
With `COc1ccccc1OCCNCC(O)COc1cccc2[nH]c3ccccc3c12` (stereo unspecified) [Carvedilol] + CN(C)C/C=C/C(=O)Nc1cc2c(Nc3ccc(F)c(Cl)c3)ncnc2cc1O[C@H]1CCOC1 [Afatinib] the figure was 41.1; with `CCOC(=O)C1=C(COCCN)NC(C)=C(C(=O)OC)C1c1ccccc1Cl` (stereo unspecified) [Amlodipine] + CN(C)C/C=C/C(=O)Nc1cc2c(Nc3ccc(F)c(Cl)c3)ncnc2cc1O[C@H]1CCOC1 [Afatinib], 51.1; with `COc1cc2ncnc(Nc3ccc(F)c(Cl)c3)c2cc1NC(=O)C=CCN1CCCCC1` + CN(C)C/C=C/C(=O)Nc1cc2c(Nc3ccc(F)c(Cl)c3)ncnc2cc1O[C@H]1CCOC1 [Afatinib], 29.8.
With `CCCCCCCCCCCC1=C(O)C(=O)C=C(O)C1=O` [Embelin] + CN(C)C/C=C/C(=O)Nc1cc2c(Nc3ccc(F)c(Cl)c3)ncnc2cc1O[C@H]1CCOC1 [Afatinib] the figure was 42.9; with `Cc1nc(Nc2ncc(C(=O)Nc3c(C)cccc3Cl)s2)cc(N2CCN(CCO)CC2)n1` + CN(C)C/C=C/C(=O)Nc1cc2c(Nc3ccc(F)c(Cl)c3)ncnc2cc1O[C@H]1CCOC1 [Afatinib], 30.8.
